# M1 PAM: human M1 muscarinic receptor positive allosteric modulators, primary screen, CHO-K1 cells, Fluo-8 calcium fluorescence, 1536-well. Muscarinic acetylcholine receptor M1 (Homo sapiens), P11229. CHO-K1 hM1, ACh EC20; 0% = ACh EC20, 100% = maximal ACh. activation, % at 3 µM. 360,000 compounds, 0.088% hits. AID 588819, 2011; in the data active = activation above about 19%, passing the limit was not always enough
# Target sequence (P11229 whole entry, looked up): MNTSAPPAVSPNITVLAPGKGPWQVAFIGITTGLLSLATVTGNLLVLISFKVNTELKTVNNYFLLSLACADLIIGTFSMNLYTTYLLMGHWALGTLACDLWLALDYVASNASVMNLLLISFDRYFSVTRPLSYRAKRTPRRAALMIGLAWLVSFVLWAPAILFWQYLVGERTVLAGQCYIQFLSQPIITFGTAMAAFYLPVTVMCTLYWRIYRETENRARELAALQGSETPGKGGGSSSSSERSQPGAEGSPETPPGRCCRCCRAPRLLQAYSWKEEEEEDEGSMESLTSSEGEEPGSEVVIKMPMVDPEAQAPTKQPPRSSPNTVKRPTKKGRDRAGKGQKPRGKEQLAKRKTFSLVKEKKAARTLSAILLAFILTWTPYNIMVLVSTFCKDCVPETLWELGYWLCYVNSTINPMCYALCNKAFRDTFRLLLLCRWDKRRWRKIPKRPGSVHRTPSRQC
# CHO-K1 Ca antag: counter-screen for M1 antagonists: effect in parental CHO-K1 cells; ATP-induced calcium, Fluo-8 fluorescence; inhibition, % at 3 µM; 360,000 compounds, 0.6% hits; AID 602250;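 active = inhibition above a per-plate cutoff, the plate's mean sample inhibition plus 3 SD, cut at about 24% in these data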;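 also: 0% = DMSO plus EC80 ATP and 100% = DMSO alone without ATP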
# M1 antag: human M1 muscarinic receptor antagonists, primary screen, CHO-K1 cells, Fluo-8 calcium fluorescence, 1536-well; Muscarinic acetylcholine receptor M1 (Homo sapiens), P11229; CHO-K1 hM1, ACh EC80 antagonist; inhibition, % at 3 µM; 360,000 compounds, 1.3% hits; AID 588852, 2011;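 active = percent inhibition above its own plate's cutoff, namely the mean of that plate's compound wells plus 3 SD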;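 also: peak over basal fluorescence ratio during 140 s after agonist addition; 0% = ACh EC80 plus DMSO and 100% = DMSO alone without agonist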
# CHO-K1 Ca PAM: nonselective calcium activators in parental CHO-K1 cells, primary screen, counter-screen for M1 PAM project, cell-based, Fluo-8 calcium fluorescence, full deck, 1536-well. activation, % at 3 µM. 360,000 compounds, 0.02% hits. AID 602247, 2012. ATP EC20; 0% at ATP EC20, 100% at ATP max;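 active = activation above the run cutoff, the mean activation of all test compounds plus 3 SD, cut at about 40% in these data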;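 also: peak over basal fluorescence ratio in a 140 s read after ATP addition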
# CHO-K1 Ca ag: counter-screen for M1 agonists: effect in parental CHO-K1 cells; Fluo-8 calcium fluorescence; scaled to maximal ATP response, vehicle zero; activation, % at 3 µM; 360,000 compounds, 0.48% hits; in the data active = activation above about 15%;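 also: untransfected CHO-K1 host cells lacking M1 receptor as counterscreen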
# CHRM1 agonist: human M1 muscarinic receptor agonists, primary screen, Fluo-8 calcium fluorescence, CHO-K1 cells, HTS | Muscarinic acetylcholine receptor M1 (Homo sapiens), P11229 | AID 588814, 2011 | CHO-K1 hM1, agonist mode; 0% DMSO, 100% acetylcholine EC100 | activation, % at 3 µM | 360,000 compounds, 0.33% hits;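 active = activation above the run's mean compound activation plus 3 SD, cut at about 16% in these data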;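 also: peak over basal fluorescence ratio within a 140 s kinetic read after compound addition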
# An asterisk follows results filed as active. In the library only some 2.3% were active in any assay of this set; here they are far more common.
SMILES,M1 PAM,CHO-K1 Ca antag,M1 antag,CHO-K1 Ca PAM,CHO-K1 Ca ag,CHRM1 agonist
COc1ccc(CNC(=O)CN2C(=O)CSc3ccc(S(=O)(=O)N4CCOCC4)cc32)c(OC)c1,2,-8,-6,-1,1,-7
COc1ccc(-c2csc(NC(=O)CCN3C(=O)C4CC=CCC4C3=O)n2)cc1OC (stereo not drawn),-1,4,-1,11,3,1
Cc1cn([C@H]2C[C@H](O)[C@@H](/C=C/C(=O)NCCN3CCOCC3)O2)c(=O)[nH]c1=O,-5,1,-6,4,0,-1
CCCC(C)c1nnc(NC(=O)C2CCCO2)s1 (stereo not drawn),-27,-14,55*,6,1,-12
CCOC(=O)c1ccc(NC(=S)N2CCCC(C(=O)OCC)C2)cc1 (stereo not drawn),-37,13,69*,-14,0,76*
COC(=O)C(NC(=O)c1ccccc1Cl)(Nc1ncc(S(=O)(=O)c2ccc([N+](=O)[O-])cc2)s1)C(F)(F)F (stereo not drawn),2,2,10,18,10,22*
O=C(Nc1nncs1)C1CC(=O)N(CCc2ccc(F)cc2)C1 (stereo not drawn),9,10,-9,4,8,1
COc1ccc(N2CC(O)(c3ccc(F)cc3)[N+]3=C2CCCC3)cc1 (stereo not drawn),-23,2,47*,-11,0,-9
O=C(NCCc1ccccc1)C1Cc2c(-c3ccccc3Oc3ccccc3)ccnc2O1 (stereo not drawn),10,-6,-17,11,0,-1
O=C(CN1CCCC1)NCc1ccccc1,6,-15,-7,29,1,-3
COc1ccccc1NC(=O)CSc1nccn1Cc1ccccc1,5,-7,-7,12,3,-2
CSCCC(NC(=O)c1ccccc1Br)C(=O)NCC1CCCCC1 (stereo not drawn),2,-1,-5,15,0,-4
COc1cc(OC)cc(C(=O)Nc2nc(CC(=O)NCc3ccccc3OC)cs2)c1,-12,3,29*,-15,5,-4
C=CCNC(=O)COC(=O)COc1ccc(Cl)cc1,1,-2,8,5,2,-2
Nc1nonc1-n1nnc(C(=O)N/N=C/c2ccoc2)c1-c1ccccc1,5,-10,-1,12,6,16*
Cc1ccc2nc(SCC(=O)N3CCC(Cc4ccccc4)CC3)nc(=O)n2c1,-8,14,-2,-13,9,20*
Cc1ccc(NC(=O)c2ncn(CCCNCCCc3ccccc3)n2)cc1C,1,-17,-5,22,2,18*
Cn1cc(CNCc2ccc(OC(F)(F)F)cc2)c(-c2ccc3c(c2)OCCO3)n1,-10,22,33*,4,12,5
CSc1ccc(CN2CCC(C)(Oc3cccc(C#N)c3)C2)cc1 (stereo not drawn),-29,-7,36*,20,0,-9
C=C(C)CSc1[nH]c(=O)cc(C)c1C#N,-3,5,0,-6,0,-2
O=[N+]([O-])c1c(Nc2ccc(O)cc2)cc(Cl)c2nonc12,-15,45*,42*,-3,-1,-12
CC(=O)c1cccc(OCc2cc(C(=O)N3CCC(N4CCCCC4)CC3)no2)c1,-22,-10,48*,14,1,-5
Cc1ccc(OCc2cc(C(=O)N(C)Cc3cnn(-c4ccccc4C)c3)no2)cn1,-12,8,5,-17,13,2
CC1CCCCC1NCC(=O)NCc1ccc(F)cc1 (stereo not drawn),-7,-3,-2,-4,0,-8
CC[n+]1c(-c2ccccc2)csc1Nc1c(C)n(C)n(-c2ccccc2)c1=O,-26,-5,51*,17,2,-9
SMILES,M1 PAM,CHO-K1 Ca antag,M1 antag,CHO-K1 Ca PAM,CHO-K1 Ca ag,CHRM1 agonist
CCC(NS(=O)(=O)c1ccc(C)cc1)C(=O)N1CCOCCOCCOCCOCC1 (stereo not drawn),6,3,-10,6,0,-4
C=CCN1CCN(c2ccncc2S(=O)(=O)N2CCCCC2)CC1,-18,4,31*,5,0,-7
CCc1cccc2cc3c(N)c(C(=O)Nc4ccc(S(=O)(=O)N5CCCC5)cc4)sc3nc12,-8,19,33,15,16*,11
CCCS(=O)(=O)NC(=O)C1(C)CCCN(C(=O)c2cc(-c3cccs3)oc2C)C1 (stereo not drawn),0,-1,-4,-1,0,-1
O=C(CCc1ccccc1)NC(=S)Nc1ccc2c(c1)C(=O)OC2,9,6,-4,3,16*,-5
CCc1ccc(CN(C)C(=O)CCc2nnc(COc3ccccc3)o2)cc1,-4,0,2,4,1,-8
COCOCCn1cc(CN2CCS(=O)(=O)N(Cc3ccc(-c4ccc(OC)cc4)cc3)C(C(C)C)C2=O)nn1 (stereo not drawn),-2,-11,0,11,1,-5
CCOc1ccccc1Nc1cc(C)c2cccc(C)c2n1,9,6,-4,-10,-1,-4
OCCN1CCN(CC(O)COc2ccc(C34CC5CC(CC(C5)C3)C4)cc2)CC1 (stereo not drawn),3,-2,3,18,1,-5
COc1ccc(C(=O)Nc2ccc(Oc3ncnc4sc(-c5ccccc5)cc34)cc2)cc1OC,4,-14,-10,15,16*,-3
COc1ccccc1C(=O)NCCNc1ccc([N+](=O)[O-])cc1Cl,-10,20,18,-8,1,-4
CCC(CC)c1nnc(NC(=O)C2=NNC(=O)CC2)s1,5,-15,-15,5,1,-2
CC(=O)Nc1ccc(OCC(O)CN2C(C)CCCC2C)cc1 (stereo not drawn),-4,32*,5,-15,0,-7
O=P(CCN1CCCCC1)(c1ccccc1)c1ccccc1,-23,-1,71*,11,1,-6
O=C(Cc1ccccc1)N1CCN(C(=O)c2ccc([N+](=O)[O-])cc2)CC1,3,-9,-8,6,0,-10
CCCOC1CCCN(C(=O)c2cc(Cl)c(Cl)cc2C(=O)O)C1 (stereo not drawn),-18,-10,52*,10,0,60*

# Compound activity: PubChem, The Scripps Research Institute Molecular Screening Center
